Source: PubChem BioAssay (NCATS)
Records with an inconclusive call do not appear. The source made the active and inactive calls. Calls come from the whole dose curve; as a rule, active = well fitted inhibition curve with a large enough effect; inconclusive = small, poorly fitted or top-dose-only effect; inactive = flat fitted curve, though single readings scatter. Bridge positions count the residues as written; N and C are the ends. Square brackets hold non-standard residues; d marks the D form. Peptide text beside a SMILES is read from it. hArg = N=C(N)NCCCC[C@H](N)C(=O)O; Mpa = O=C(O)CCS

Each molecule was assayed on CRL-7250 (assay: qHTS assay to identify novel small-molecules to repurpose for Merkel cell carcinoma treatment (AID 1296009; note: nearly all actives have a fitted effect of over 60% in size)). Conditions: MCC and control cell lines, CellTiter-Glo viability, 72 h; at 44.8 µM (top of the series) unless noted.
Excerpt: MCC is a rare and aggressive neuroendocrine skin cancer with limited treatment options. Approximately 80% of MCCs have the Merkel cell polyomavirus (MCPyV) DNA integrated into the host genome (virus-positive: VP-MCC) and viral oncogenes drive oncogenesis. The remaining MCCs are virus-negative (VN-MCC) and are caused by UV mutagenesis. To identify novel treatments for VP-MCC and/or VN-MCC we screened three VP-MCC cell lines (WAGA, MKL-1, MKL-2), three VN-MCC cell lines (MCC-13, MCC-26, UISO), and four immortalized, non-transformed control cell lines (HaCaT, HEK293T, CRL7250, NIH-3T3) against ~2,400 compounds in the NCGC Pharmaceutical Collection (NPC) and ~1,900 compounds in the Mechanism Interrogation PlatE (MiPE). Using cell viability as a readout (CellTiter-Glo assay) we found both overlapping and distinct drugs that can be repurposed for the treatment of VP-MCC and VN-MCC.
A high-throughput screen was conducted in 1536-well white flat bottom plates (Corning) on a Kalypsys robotic system. Cell lines WAGA, MKL-1, MKL-2, MCC-13, MCC-26, UISO, HaCaT, HEK293T, CRL7250, and NIH-3T3 were screened against 2 small molecule annotated drug libraries NPC and MIPE in dose response (8 and 11 pt. respectively) measuring cell viability after 72 hours of incubation. […] A 1,536 pintool (Kalypsys) was used to transfer 23 nL of compound in DMSO to the 1,536-well assay plates. After 72 hr incubation at 37 degree celsius, 2.5 uL of CellTiter-Glo (Promega) was dispensed into each well using a BiorapTR. Plates were incubated at room temperature for 10 min, transferred to a ViewLux (PerkinElmer) and the luminescence was recorded using an exposure time of 2 seconds. Relative luminescence units (RLUs) were normalized to in-plate controls (no cells as a positive (cytotoxicity) control, DMSO as negative control) and the normalized data was processed using NCATS in-house software.

SMILES | outcome
NC(=O)CN1CCCC1=O | inactive
Nc1ccc(N=Nc2ccccc2)c(N)n1 | inactive
CC(C)NCC(O)COc1ccc(COCCOC(C)C)cc1 (stereo not given) | inactive
CCN(CC)CC(=O)OCC(=O)[C@@]1(O)CC[C@H]2[C@@H]3CCC4=CC(=O)CC[C@]4(C)[C@H]3[C@@H](O)C[C@@]21C | inactive
C(=C\c1ccccc1)/CN1CCN(C(c2ccccc2)c2ccccc2)CC1 | inactive
Cc1c(N(C)C)c(=O)n(-c2ccccc2)n1C | inactive
CCCOC(=O)c1ccc(N)cc1 | inactive
O=C(O)COC(=O)Cc1ccccc1Nc1c(Cl)cccc1Cl | inactive
CCN(CCCc1ccccc1)CCCc1ccccc1 | inactive
CCC(C)(C)c1ccc(CC(C)CN2C[C@@H](C)O[C@@H](C)C2)cc1 (stereo not given in full) | inactive
CCOC(=O)C1=C[C@]2(CC)CCCN3CCc4c(n1c1ccccc41)[C@@H]32 | inactive
COc1ccccc1N1CCN(CCCNc2cc(=O)n(C)c(=O)n2C)CC1 | inactive
Nc1c2c(nc3c1CCC3)CCCC2 | inactive
O=C(O)CCC(=O)c1ccc(-c2ccccc2)cc1 | inactive
COc1ccc(C(Cl)=C(c2ccc(OC)cc2)c2ccc(OC)cc2)cc1 | inactive
CC(C)Cn1cnc2c1c(=O)n(C)c(=O)n2C | inactive
CCCc1ncc(C[n+]2ccccc2C)c(N)n1 | inactive
O=c1[nH]c2cc(C(F)(F)F)c(N3CCOCC3)cc2n(CP(=O)(O)O)c1=O | inactive
COc1cc(NS(=O)(=O)c2ccc(N)cc2)ncn1 | inactive
CC(=O)[C@H]1CC[C@H]2[C@@H]3CC=C4C[C@@H](O)CC[C@]4(C)[C@H]3CC[C@]12C | inactive

SMILES | outcome
CCCCC(=O)O[C@]1(C(=O)CO)[C@@H](C)C[C@H]2[C@@H]3CCC4=CC(=O)C=C[C@]4(C)[C@@]3(F)[C@@H](O)C[C@@]21C | inactive
CN1CCC(OC(c2ccccc2)c2ccccc2)CC1 | inactive
C=C1c2cccc(O)c2C(O)=C2C(=O)[C@]3(O)C(O)=C(C(N)=O)C(=O)[C@@H](N(C)C)[C@@H]3[C@@H](O)[C@H]12 | inactive
CCc1cc2cc(OC)c(OC)cc2c(Cc2ccccc2)n1 | inactive
CC1(C)OC(=O)Nc2ccc(Br)cc21 | inactive
O=C(O)c1cn(C2CC2)c2cc(Cl)c(F)cc2c1=O | inactive
O=C(c1ccc(F)cc1)C1CCN(CCn2c(=O)[nH]c3ccccc3c2=O)CC1 | inactive
CC(C)OC(=O)C(C(=O)OC(C)C)=C1SC=CS1 | inactive
CCCCCCCCCCCCOS(=O)(=O)O | inactive
C[C@H]1C[C@H]2[C@@H]3CCC4=CC(=O)C=C[C@]4(C)[C@@]3(Cl)[C@@H](O)C[C@]2(C)[C@@]1(O)C(=O)CO | inactive
CC1=CC(=O)c2ccccc2C1=O | inactive
Oc1ccc(O)cc1 | inactive
C[C@]12CC[C@@H]3c4ccc(O)cc4CC[C@H]3[C@@H]1CC[C@@H]2OC(=O)CCC1CCCC1 | inactive
NC(=O)[C@@H]1CSSCCC(=O)N[C@@H](CCCCN=C(N)N)C(=O)NCC(=O)N[C@@H](CC(=O)O)C(=O)N[C@@H](Cc2c[nH]c3ccccc23)C(=O)N2CCC[C@H]2C(=O)N1 ([Mpa][hArg]GDWPC-NH2; disulfide 1-7) | inactive
CCOC(=O)[C@H](CCc1ccccc1)N[C@H]1CS[C@H](c2cccs2)CN(CC(=O)O)C1=O | inactive
Nc1nc2ncc(CNc3ccc(C(=O)N[C@@H](CCC(=O)O)C(=O)O)cc3)nc2c(=O)[nH]1 | inactive
CC(C)(C)c1ccc(C(=O)CCCCl)cc1 | inactive
O=C1CC2(CCCC2)CC(=O)N1CCCCN1CCN(c2ncccn2)CC1 | inactive
COP(=O)(OC)OC=C(Cl)Cl | inactive
COc1cc2[nH]c(=O)[nH]c(=O)c2cc1OC | inactive
